Inconclusive results are not listed. Active and inactive are the calls of the source. Unless noted, the call rests on the fitted dose curve; in most records, active means well fitted curve in either direction with a large enough effect (not every such curve was filed as active); inconclusive means small, poorly fitted or top-dose-only effect, or another doubt; inactive means flat fitted curve, though single readings scatter.
Columns and labels:
[1] = biological target: Lysosomal acid glucosylceramidase (Homo sapiens) (UniProt P04062); assay: Glucocerebrosidase-p2 (AID 348; in the data active means potency below about 10 µM; further: potency means the concentration at half of the fitted maximal effect); conditions: purified GBA, blue fluorogenic substrate, 40 min
Lysosomal acid glucosylceramidase (Homo sapiens), sequence (P04062 whole entry, looked up): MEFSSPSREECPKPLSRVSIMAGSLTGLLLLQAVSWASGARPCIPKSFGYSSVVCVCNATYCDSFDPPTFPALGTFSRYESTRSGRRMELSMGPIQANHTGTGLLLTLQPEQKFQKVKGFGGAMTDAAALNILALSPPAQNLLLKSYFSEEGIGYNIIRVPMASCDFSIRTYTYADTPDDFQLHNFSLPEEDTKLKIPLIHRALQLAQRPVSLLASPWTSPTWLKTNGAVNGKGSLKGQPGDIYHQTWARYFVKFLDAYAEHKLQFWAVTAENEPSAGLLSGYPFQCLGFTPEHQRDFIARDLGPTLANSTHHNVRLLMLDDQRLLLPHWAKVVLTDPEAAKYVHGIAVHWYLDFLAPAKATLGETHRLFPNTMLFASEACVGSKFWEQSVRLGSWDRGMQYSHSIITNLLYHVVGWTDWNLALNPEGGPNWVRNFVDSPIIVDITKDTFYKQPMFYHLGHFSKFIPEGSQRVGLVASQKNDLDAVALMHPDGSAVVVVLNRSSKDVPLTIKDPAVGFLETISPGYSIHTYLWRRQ
How it was run: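 Normal human glucocerebrosidase (0.2 nM) with blue fluorogenic substrate (80 uM final) in citrate/phosphate pH 5.9 with 10mM sodium taurocholate, 0.01% tween-20; 40 min RT, NaOH/glycine stop; fluorescence Ex 365/Em 440; AC50 from a titration from 0.6 nM upwards.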

[2] = AP1 Signaling Pathway (AID 357); conditions: ME-180 AP-1-bla reporter, EGF-induced, beta-lactamase ratio, 5 h; at 7.69 µM (top of the series) unless noted; further: on the % scale 0 is the no-effect control and ±100 the full control effect
How it was run: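 AP-1-bla ME-180 cells with beta-lactamase reporter under AP-1 response element, stimulated with EC50 EGF; compounds titrated, 5 hours at 37 degrees Celsius. CCF4 read at 460/530 nm ratio; positive and negative modulators judged by AC50.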

[3] = NFAT Signaling Pathway (AID 444); conditions: Jurkat NFAT-bla M1, carbachol, beta-lactamase ratio, 5 h; at 7.69 µM (top of the series) unless noted;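 further: carbachol stimulus at about its EC50 of 1 µM final; on the % scale 0 is the no-effect control and ±100 the full control effect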
How it was run: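 Jurkat cells with NFAT-driven β-lactamase reporter and co-expressed M1 receptor, stimulated with carbachol (final 1 uM, ~EC50), compound titration, 5 h at 37 °C. CCF4 loaded 1 h at RT; 460/530 nm ratio gave %activity and AC50.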

[4] = Stat Signaling Pathway (AID 446); conditions: ME-180 (cervical carcinoma) SIE beta-lactamase reporter, IL-6 stimulated, 5 h; at 7.69 µM (top of the series) unless noted;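 further: ME-180 cervical cancer cells given 40 pM IL-6 alongside compound; SIE-controlled beta-lactamase reporter measured as 460/530 nm FRET emission ratio; on the % scale 0 is the no-effect control and ±100 the full control effect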
How it was run: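 Emission at 460 and 530 nm (excitation 405 nm) reports SIE-controlled beta-lactamase in ME-180 cells. Cells received compound with 40 pM IL-6 for 5 hrs at 37 C; data scaled between 300 pM IL-6 and 125 nM JAK-inhibitor controls.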

[5] = biological target: Glucocorticoid receptor (Homo sapiens) (UniProt P04150); assay: GR-EFC Redistribution (AID 451; calls by dose curve; further: potency means the concentration at half of the fitted maximal effect); conditions: CHO-K1 GR-EFC translocation, beta-gal luminescence, 2 h
Glucocorticoid receptor (Homo sapiens), sequence (P04150 whole entry, looked up, the tested form may be a part): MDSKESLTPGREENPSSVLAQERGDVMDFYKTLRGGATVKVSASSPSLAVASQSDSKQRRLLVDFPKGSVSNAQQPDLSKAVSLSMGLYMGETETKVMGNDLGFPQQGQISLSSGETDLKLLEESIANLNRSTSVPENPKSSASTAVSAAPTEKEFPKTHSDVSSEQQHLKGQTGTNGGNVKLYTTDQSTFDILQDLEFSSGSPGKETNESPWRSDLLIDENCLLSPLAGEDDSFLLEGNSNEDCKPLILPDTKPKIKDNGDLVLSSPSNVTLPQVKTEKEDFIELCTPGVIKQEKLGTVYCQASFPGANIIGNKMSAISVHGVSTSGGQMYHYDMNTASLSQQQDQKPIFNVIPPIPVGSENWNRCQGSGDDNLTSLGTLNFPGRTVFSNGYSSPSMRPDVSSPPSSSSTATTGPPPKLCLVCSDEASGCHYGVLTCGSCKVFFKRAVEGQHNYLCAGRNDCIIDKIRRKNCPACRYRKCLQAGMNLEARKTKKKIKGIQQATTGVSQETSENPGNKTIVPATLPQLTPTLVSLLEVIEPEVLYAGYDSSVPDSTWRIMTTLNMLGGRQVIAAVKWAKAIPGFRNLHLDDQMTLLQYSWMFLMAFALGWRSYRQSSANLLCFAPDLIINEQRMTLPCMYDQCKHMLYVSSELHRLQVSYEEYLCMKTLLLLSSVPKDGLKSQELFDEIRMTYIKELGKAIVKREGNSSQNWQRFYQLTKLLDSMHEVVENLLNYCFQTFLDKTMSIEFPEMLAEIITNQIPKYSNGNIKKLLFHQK
How it was run: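 CHO-K1 cells expressing nuclear EA and GR-ED fragments of b-gal; compounds titrated up to 46 uM final, 2 h at 37 C. GR nuclear translocation read as complemented b-gal luminescence after 1 h RT detection.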

[6] = biological target: Mitogen-activated protein kinase 10 (Mus musculus) (UniProt Q61831); assay: JNK3 AlphaScreen Assay (AID 530); conditions: JNK3 lysate, c-Jun phosphorylation; series mostly up to 57.1 µM;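 further: kinase came from lysate of stimulated human HepG2 cells; signal reports phosphorylation of biotinylated GST-cJun 1-79 at Ser73 with 10 µM ATP; on the % scale 0 is the no-effect control and ±100 the full control effect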
How it was run: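 HepG2 lysate (IL-1b/TNFa pre-activated) + biotin-GST-cJun 1-79 + anti-pSer73 cJun; cpd titration, 15 min RT; ATP 10 uM start; Tris pH 7.6, MgCl2, DTT, vanadate; beads in EDTA buffer; AlphaScreen.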

[7] = qHTS Assay for Lipid Storage Modulators (AID 1519; calls by dose curve); conditions: Drosophila S3 cells, BODIPY lipid droplet/cell ratio, laser cytometry, cells loaded with oleic acid; for activity change, negative = inhibition: at 57.5 µM (top of the series)
How it was run: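 Cells seeded at 5,000 per well were treated with compounds over a concentration series and loaded with oleic acid (400 uM, as added). Lipid droplet fluorescence (488 nm excitation, 500-530 nm channel) was read by laser-scanning cytometry and normalized to 20 uM Triacsin C.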

[8] = Primary qHTS for small molecule stabilizers of the endoplasmic reticulum resident proteome: Secreted ER Calcium Modulated Protein (SERCaMP) assay (AID 1508630; active means well fitted curve in the direction sought with a large enough effect; an effect the other way counts as inactive or inconclusive; further: on the % scale 0 is the no-effect control and ±100 the full control effect); conditions: SH-SY5Y GLuc-SERCaMP (Gaussia luciferase released on ER calcium loss) secretion, thapsigargin, luminescence; series mostly up to 38.4 µM
How it was run: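 The SH-SY5Y reporter protocol was run at 3 concentrations up to 38.3 uM (primary) or 11 concentrations (follow-up): 16 h compound, 100 nM thapsigargin for 4 h, then extracellular luciferase luminescence.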

[9] = biological target: Glucocorticoid receptor (Homo sapiens) (UniProt P04150); assay: GR-GFP Redistribution (AID 450;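 active means compounds whose dose series gives a full or clear partial fitted curve of increased nuclear translocation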; further: potency means the concentration at half of the fitted maximal effect); conditions: U2OS GR-GFP nuclear translocation, laser cytometry, 2 h
[10] = biological target: 3',5'-cyclic-AMP phosphodiesterase 4B (Homo sapiens) (UniProt Q07343); assay: qHTS Assay for Inhibitors of PDE-IV (AID 607; active means well fitted activation curve with a large enough effect in the main read-out, with a control signal flat, not every such curve was filed as active; further: % of control where 0% means no effect); conditions: HEK293 ACTOne CNG channel cells, membrane potential fluorescence; series mostly up to 22.9 µM
3',5'-cyclic-AMP phosphodiesterase 4B (Homo sapiens), sequence (Q07343 whole entry, looked up): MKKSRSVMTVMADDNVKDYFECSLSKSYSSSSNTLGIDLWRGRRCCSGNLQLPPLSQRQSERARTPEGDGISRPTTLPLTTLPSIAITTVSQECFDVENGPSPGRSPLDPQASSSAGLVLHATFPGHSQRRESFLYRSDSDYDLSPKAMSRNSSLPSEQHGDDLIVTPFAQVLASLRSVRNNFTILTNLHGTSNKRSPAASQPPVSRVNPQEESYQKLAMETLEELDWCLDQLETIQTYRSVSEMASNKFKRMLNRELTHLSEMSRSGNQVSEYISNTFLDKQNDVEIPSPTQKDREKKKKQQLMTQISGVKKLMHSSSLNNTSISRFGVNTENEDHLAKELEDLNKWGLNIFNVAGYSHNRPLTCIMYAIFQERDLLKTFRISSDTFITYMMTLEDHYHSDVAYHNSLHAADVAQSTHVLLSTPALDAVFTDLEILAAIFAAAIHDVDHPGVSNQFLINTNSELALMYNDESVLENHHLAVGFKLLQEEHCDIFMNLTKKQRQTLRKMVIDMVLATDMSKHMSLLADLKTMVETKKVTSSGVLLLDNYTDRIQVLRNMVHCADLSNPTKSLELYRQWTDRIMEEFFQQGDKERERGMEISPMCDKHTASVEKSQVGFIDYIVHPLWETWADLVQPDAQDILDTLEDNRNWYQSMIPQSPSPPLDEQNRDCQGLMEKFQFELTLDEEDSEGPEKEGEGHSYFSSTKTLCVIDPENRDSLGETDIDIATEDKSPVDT
How it was run: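 The readout is membrane depolarisation from a cAMP-sensing CNG channel, detected with a potential dye at ex 535/em 590. Cells were HEK293-derived (endogenous PDE-IV) at 1000 cells/well, titrated up to 22.9 uM final.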

[11] = biological target: Cytochrome P450 3A4 (Homo sapiens) (UniProt P08684); assay: qHTS Assay for Activators of Cytochrome P450 3A4 (AID 885; active means well fitted curve in the direction sought with a large enough effect; an effect the other way counts as inactive or inconclusive; further: nearly all actives have a fitted effect of over 65% in size); conditions: recombinant CYP3A4, Luciferin-PPXE luminescence, 60 min; series mostly up to 57.1 µM
Cytochrome P450 3A4 (Homo sapiens), sequence (P08684 whole entry, looked up): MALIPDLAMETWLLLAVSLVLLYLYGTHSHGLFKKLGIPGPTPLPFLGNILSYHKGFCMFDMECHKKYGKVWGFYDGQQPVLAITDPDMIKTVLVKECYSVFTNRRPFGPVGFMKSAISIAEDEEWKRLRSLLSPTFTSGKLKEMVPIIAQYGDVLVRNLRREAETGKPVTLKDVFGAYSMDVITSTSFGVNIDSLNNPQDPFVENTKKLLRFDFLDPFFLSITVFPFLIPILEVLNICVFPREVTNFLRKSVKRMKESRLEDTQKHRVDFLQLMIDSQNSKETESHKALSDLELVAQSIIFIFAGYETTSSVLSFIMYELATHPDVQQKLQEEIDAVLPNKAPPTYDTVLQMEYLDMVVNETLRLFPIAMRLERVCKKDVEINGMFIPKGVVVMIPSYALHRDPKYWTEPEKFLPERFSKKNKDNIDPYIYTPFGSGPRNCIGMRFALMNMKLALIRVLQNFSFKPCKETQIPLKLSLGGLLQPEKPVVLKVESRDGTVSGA
How it was run: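 Activators are scored by enhanced luminescence from CYP3A4 conversion of luciferin-PPXE (25uM, equal to KM) to luciferin, after 60 min at RT with an NADPH-regenerating system.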

[12] = biological target: Cytochrome P450 3A4 (Homo sapiens) (UniProt P08684); assay: qHTS Assay for Inhibitors and Substrates of Cytochrome P450 3A4 (AID 884; active means well fitted curve in the direction sought with a large enough effect; an effect the other way counts as inactive or inconclusive; further: potency means the concentration at half of the fitted maximal effect; nearly all actives have a fitted effect of over 50% in size); conditions: recombinant CYP3A4, Luciferin-PPXE luminescence; series mostly up to 57.1 µM
How it was run: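 Luminescent readout of luciferin produced by CYP3A4 (20 nM) dealkylation of Luciferin-PPXE, 25 uM (its KM). NADPH-driven reaction ran 60 min at RT after 10 min compound preincubation; data scaled to 57 uM ketoconazole as 100% inhibition.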

[13] = Confirmation and Secondary Assay for Modulators of Hemoglobin Beta Chain Splicing at IVS2 654 locus (AID 910; active means well fitted curve in the direction sought with a large enough effect; an effect the other way counts as inactive or inconclusive;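 further: HeLa cells stably carrying EGFP split by mutant beta-globin IVS2-654 intron; % of control where 0% means no effect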); conditions: HeLa EGFP-654 splicing reporter, GFP fluorescence, 48 h; series mostly up to 38.3 µM
How it was run: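 HeLa cells stably expressing EGFP interrupted by β-globin IVS2-654 intron, seeded overnight in Opti-MEM/2% FCS, then treated 2 days at 37 °C. Restored splicing read as total peak GFP intensity per well by laser scanning cytometry (488 nm excitation, 500–520 nm emission); 500 nM antisense PNA as control.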

[14] = Confirmation and Secondary Assay for Modulators of Hemoglobin Beta Chain Splicing at IVS2 705 locus (AID 930; active means well fitted curve in the direction sought with a large enough effect; an effect the other way counts as inactive or inconclusive;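 further: HeLa cells stably expressing the EGFP-705 splicing reporter; GFP fluorescence per well restored by corrected splicing of the IVS2-705 intron in EGFP; % of control where 0% means no effect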); conditions: HeLa EGFP-705 splicing reporter, GFP fluorescence, 48 h; series mostly up to 38.3 µM
How it was run: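 First, HeLa EGFP-705 cells are seeded at 500/well in Optimem with 2% FCS and left overnight. Next, compound or DMSO is added for 2 days. Finally wells are laser-scanned and total peak GFP intensity scored.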

[15] = biological target: Ubiquitin carboxyl-terminal hydrolase 1 (Homo sapiens) (UniProt O94782); assay: Inhibitors of USP1/UAF1: Pilot qHTS (AID 504865; active means well fitted curve in the direction sought with a large enough effect; an effect the other way counts as inactive or inconclusive;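 further: rhodamine fluorescence freed from ubiquitin-rhodamine substrate followed over time; top concentration of the series differs between compounds; on the % scale 0 is the no-effect control and ±100 the full control effect; nearly all actives have a fitted effect of over 35% in size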); conditions: purified USP1/UAF1, Ub-rhodamine cleavage fluorescence; series mostly up to 54.9 µM
Ubiquitin carboxyl-terminal hydrolase 1 (Homo sapiens), sequence (O94782 whole entry, looked up): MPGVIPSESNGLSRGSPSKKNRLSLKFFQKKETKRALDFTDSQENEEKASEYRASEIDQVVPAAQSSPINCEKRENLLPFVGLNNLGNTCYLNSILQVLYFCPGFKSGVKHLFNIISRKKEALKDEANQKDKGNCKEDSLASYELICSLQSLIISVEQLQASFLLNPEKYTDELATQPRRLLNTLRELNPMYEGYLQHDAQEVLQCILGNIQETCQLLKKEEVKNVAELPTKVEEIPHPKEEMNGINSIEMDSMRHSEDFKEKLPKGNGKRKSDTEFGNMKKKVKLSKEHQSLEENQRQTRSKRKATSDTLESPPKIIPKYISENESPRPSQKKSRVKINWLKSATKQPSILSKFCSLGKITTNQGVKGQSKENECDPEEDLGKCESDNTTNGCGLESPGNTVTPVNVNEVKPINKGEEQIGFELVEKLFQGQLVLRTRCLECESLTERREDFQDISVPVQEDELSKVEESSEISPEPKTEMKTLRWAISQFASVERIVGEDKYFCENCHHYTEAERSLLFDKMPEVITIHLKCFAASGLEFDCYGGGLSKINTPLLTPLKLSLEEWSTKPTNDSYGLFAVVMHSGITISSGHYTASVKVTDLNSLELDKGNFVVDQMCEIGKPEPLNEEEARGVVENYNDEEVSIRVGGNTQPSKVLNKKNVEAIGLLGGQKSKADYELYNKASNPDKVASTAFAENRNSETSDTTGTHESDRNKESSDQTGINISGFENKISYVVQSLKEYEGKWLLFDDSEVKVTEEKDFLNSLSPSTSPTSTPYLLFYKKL
How it was run: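 Kinetic fluorescence assay: 1nM USP1/UAF1, 15 min compound preincubation, then 150nM Ub-Rho; 480/540 nm.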

[16] = measured here: cell count channel max response
[17] = measured here: lipid channel max response

| SMILES | Potency [1] | activity change, negative = inhibition [2] | activity change, negative = inhibition [3] | activity, negative = inhibition [4] | Potency [5] | Potency [6] | activity change, negative = inhibition [7] | max response [7, 16] | max response [7, 17] | outcome [8] | Potency [9] | Potency [10] | Potency [11] | Potency [12] | Potency [13] | outcome [14] | Potency [15] |
| --- | --- | --- | --- | --- | --- | --- | --- | --- | --- | --- | --- | --- | --- | --- | --- | --- | --- |
| COc1ccc(C(=O)N2CCC3(CC2)CN(c2ncccn2)C3)cc1 | > 11.4 µM (inactive) | -9.3% (inactive) | 13.7% (inactive) | -24.2% (inactive) | > 46 µM (inactive) | inactive | 1.87% (inactive) | 12.3% | 16.8% | inactive |  |  |  |  |  |  |  |
| O=c1c(-c2cc(F)cc(F)c2)nc2cncnc2n1Cc1ccc(F)cc1 | > 11.4 µM (inactive) | -2.14% (inactive) | -15.1% (inactive) | -0.133% (inactive) | > 46 µM (inactive) | inactive | -8.57% (inactive) | -5.87% | -11% | inactive | > 9.22 µM (inactive) | inactive | inactive |  |  |  |  |
| COc1ncc2nc(-c3cn(C)c4ccccc34)c(=O)n(Cc3ccc(F)cc3)c2n1 | > 11.4 µM (inactive) | 10.6% (inactive) | -4.65% (inactive) | 20.2% (inactive) | > 46 µM (inactive) | inactive | 3.02% (inactive) | 18.8% | 23.9% | inactive | > 9.22 µM (inactive) | inactive | inactive | 6.31 µM (active) |  |  |  |
| N#Cc1cccc(NC(=O)N2CC[C@@]3(CCCN(C(=O)c4cnccn4)C3)C2)c1 | > 11.4 µM (inactive) | -6.32% (inactive) | 12.8% (inactive) | 3.28% (inactive) | > 46 µM (inactive) | inactive | 8.9% (inactive) | 14.7% | 23.6% | inactive |  | inactive |  |  |  |  |  |
| COc1ncc2nc(-c3ccccc3)c(=O)n(C[C@H]3CCCO3)c2n1 | > 11.4 µM (inactive) | -19.2% (inactive) | -13.8% (inactive) | 0.632% (inactive) | > 46 µM (inactive) | inactive | 1.51% (inactive) | 9.98% | 14.7% | inactive | > 9.22 µM (inactive) | inactive | inactive |  |  |  |  |
| CC(=O)NCCNc1nc(-c2ccccc2CN(C)C)nc2ccccc12 | > 11.4 µM (inactive) | 6.16% (inactive) | 2.15% (inactive) | 13.7% (inactive) | > 46 µM (inactive) | inactive | 5.82% (inactive) | 13.1% | 18.7% | inactive | > 46 µM (inactive) | inactive |  |  | inactive | inactive | inactive |
| COC(=O)N1CCC[C@@]2(CCN(Cc3cc(C(F)(F)F)cc(C(F)(F)F)c3)C2)C1 | > 11.4 µM (inactive) | -12.5% (inactive) | 9.2% (inactive) | -8.1% (inactive) | > 46 µM (inactive) | inactive | -1.37% (inactive) | 12.3% | 14.8% | inactive |  | inactive |  |  |  |  |  |
| Cc1ccccc1-c1cc(-n2ccnc2)ncn1 | > 11.4 µM (inactive) | -7.76% (inactive) | -6.87% (inactive) | 15.7% (inactive) | > 46 µM (inactive) | inactive | 9.66% (inactive) | 7.52% | 17.5% | inactive | > 46 µM (inactive) | inactive |  |  | inactive | inactive | inactive |
| O=C(c1csnn1)N1CCC[C@@]2(CCN(C(c3ccccc3)c3ccccc3)C2)C1 | > 11.4 µM (inactive) | 8.26% (inactive) | 29.4% (inactive) | 26.4% (inactive) | > 46 µM (inactive) | inactive | -19.7% (inactive) | -5.14% | -20.5% | inactive |  | inactive |  |  |  |  |  |
| Cc1cccc(CNc2cc(-c3ccoc3)ncn2)c1 | > 11.4 µM (inactive) | -15.6% (inactive) | 12% (inactive) | -3.91% (inactive) | > 46 µM (inactive) | inactive | 5.52% (inactive) | -1.87% | 6.63% | inactive | > 46 µM (inactive) | inactive | inactive |  | inactive | inactive |  |
| O=C(c1csnn1)N1CCC2(CC1)CCN(c1cccc(-c3ccccc3)c1)CC2 | > 11.4 µM (inactive) | -21.7% (inactive) | 22.2% (inactive) | -14.3% (inactive) | > 46 µM (inactive) | inactive | -6.94% (inactive) | 9.03% | 3.45% | inactive |  | inactive |  |  |  |  |  |
| O=C(c1cccc(F)c1)N1CCC[C@@]2(CCN(c3ncccn3)C2)C1 | > 11.4 µM (inactive) | -17.6% (inactive) | 10.1% (inactive) | 1.15% (inactive) | > 46 µM (inactive) | inactive | 3.33% (inactive) | 7.74% | 15.7% | inactive |  | inactive |  |  |  |  |  |
